# Source: PubChem BioAssay
# The full list was thinned out, with hits kept by preference.
# ST2 inh: IL1RL1 inhibition. Q01638. AlphaLISA ST2-Fc/biotin-IL-33 interaction, 1 h. inhibition, % for hits at 17 µM. actives 2.3% (n = 78,000). AID 1259354; in the data active means inhibition above about 30%
# Target sequence (Q01638 whole entry, looked up): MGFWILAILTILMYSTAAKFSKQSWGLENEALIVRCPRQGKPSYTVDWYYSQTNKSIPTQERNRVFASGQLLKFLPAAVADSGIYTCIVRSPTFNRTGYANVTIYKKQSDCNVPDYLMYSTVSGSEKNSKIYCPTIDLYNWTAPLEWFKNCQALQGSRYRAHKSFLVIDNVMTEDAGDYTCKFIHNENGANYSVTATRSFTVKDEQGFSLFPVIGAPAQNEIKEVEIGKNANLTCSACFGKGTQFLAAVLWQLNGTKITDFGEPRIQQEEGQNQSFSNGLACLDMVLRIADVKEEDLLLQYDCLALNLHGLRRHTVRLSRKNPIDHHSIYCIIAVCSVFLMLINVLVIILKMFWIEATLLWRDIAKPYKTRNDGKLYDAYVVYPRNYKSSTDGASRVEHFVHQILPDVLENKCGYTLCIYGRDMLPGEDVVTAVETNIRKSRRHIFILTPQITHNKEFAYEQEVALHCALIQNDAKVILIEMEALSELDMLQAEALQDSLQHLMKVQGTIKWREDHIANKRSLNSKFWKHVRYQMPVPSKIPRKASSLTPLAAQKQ
# A number is an active result; 0 = inactive; ! = a repeat was not active.
SMILES,ST2 inh
COc1cc(/C=C2/SC(=Nc3ccccc3)NC2=O)ccc1O,38.0%
CC(=O)c1ccc(NC(=O)Cc2ccccc2)cc1,0
COc1ccc(I)c(OC)c1,0
CCOc1c(NC2CCCC2)c(=O)c1=O,0
CN1CCN(C(=O)c2cc(-c3ccc4c(c3)OCO4)nc3ccccc23)CC1,0
CSc1cccc(CN(C)Cc2c(CO)cnc(C)c2O)c1,0
CCC1CN(Cc2ccc(S(=O)(=O)NC)cc2)CCN1C(C)C (stereo not drawn),0
CNC(=O)C1CCC(Cn2c(=O)c3sccc3n(CC(=O)Nc3ccc(F)cc3F)c2=O)CC1 (stereo not drawn),0
COc1ccc2ccccc2c1CCNC(C)CC(F)(F)F (stereo not drawn),0
COc1cc(-c2oc(-c3ccc(O)c(OC)c3)c(C)c2C)ccc1O,0
Brc1ccccc1CN1CCSCC1,0
C=CCSc1nnc2c(n1)OC(c1ccncc1)N(C(C)=O)c1ccccc1-2 (stereo not drawn),0
Ic1ccc(-c2csc(Nc3ccc4c(c3)OCO4)n2)cc1,0
Cc1cccc(N(CC(=O)Nc2ccc(F)cc2)S(=O)(=O)c2ccccc2)c1C,38%
COc1ccc(/C=C(\C#N)c2nc(-c3ccc(C)cc3)cs2)cc1,60%
O=C(Cc1nnc(NC(=O)c2ccco2)s1)NCc1ccccc1,0
Cc1ccc(Sc2c(-c3ccccc3)nc3sccn23)cc1,0
COC(=O)c1cccc(NC(=S)N[C@H]2CO[C@H]3[C@@H]2OC[C@H]3OCc2ccccc2)c1,0
FC(F)(F)c1ccc2nnc(-c3cccc(I)c3)n2c1,54.0%
Fc1ccc(OCCCN2CCN(Cc3cc4n(n3)CCNC4)CC2)cc1,0
CC(=O)Oc1ccc(-c2nc3ccc(Cl)cc3c(=O)o2)cc1,0
Cc1cc([N+](=O)[O-])ccc1NC(NC(=O)c1cccs1)C(=O)c1ccccc1 (stereo not drawn),35%
O=C1CSC(c2cccc(Cl)c2Cl)N1c1ccccn1 (stereo not drawn),0
CC(=O)c1cccc(NC(=O)c2ccccc2I)c1,0
CCOC(=O)CNC(=O)N1CCCC(C(=O)c2ccc(SC)cc2)C1 (stereo not drawn),0
SMILES,ST2 inh
CC(=O)c1ccc(Oc2ccc(N)cc2)cc1,0
CCN(CC)CCCN1C(=O)C(=O)C(=C(O)c2ccccc2)C1c1ccc(C)o1 (stereo not drawn),0
COc1ccc(Br)c(C2Oc3nc(SC)nnc3-c3ccccc3N2C(C)=O)c1 (stereo not drawn),0
CC(=O)c1ccc(NC(=O)c2ccc(-c3ccccc3)cc2)cc1,30.0%
CC1=C(NCc2ccccc2)CCC1=O,0
O=C(Nc1cc(Cl)ccc1Cl)c1cc(-c2cccs2)on1,0
CCOC(=O)CC1COCCN1C(=O)Cc1cnc2c(C)cccn12 (stereo not drawn),0
O=C1N/C(=N/O)S/C1=C/c1ccc([N+](=O)[O-])cc1,0
COc1cccc(C(=O)NCC2CCCN(Cc3cccc4nonc34)C2)c1OC (stereo not drawn),0
O=C1CC(NC2CCN(Cc3ccco3)CC2)CN1CCc1ccccc1 (stereo not drawn),0
O=C(N[C@H]1CCN2C(=O)c3cc(-c4ccc5c(c4)OCO5)ccc3NC(=O)[C@H]12)c1cccs1,0
Cn1cnnc1SCc1cn2cc(Cl)ccc2n1,0
CCc1cc(N2C[C@H](OC(C)C)[C@@H](O)C2)nc(N(C)C)n1,0
O=C(CN1C(=O)/C(=C\c2ccc(Cl)cc2)Sc2ccccc21)NCc1ccccn1,42%
COc1ccc(N(CC(=O)Nc2ccc(F)cc2)S(C)(=O)=O)cc1Cl,0
COc1cccc(NC(=O)CCCc2ccccc2)c1,0
CCN(CC)C1CC(=O)N(c2ccccc2)C1=O (stereo not drawn),0
COc1ccc(/C=C2/SC(=Nc3ccccc3)NC2=O)c(OC)c1OC,45.0%
CCOc1ccccc1NS(=O)(=O)c1cc(C)ccc1OC,0
COc1ccccc1-n1c(O)c(C=Nc2ccc(C)cc2)c2ccccc2c1=O,34%
CCn1cc2c(c1-c1ccc(OC)cc1)c(=O)n(C)c(=O)n2C,0
Cc1ccc(Nc2nc3ccccc3c(=O)s2)cc1,0
COc1cccc(C2=NN(C(=O)Cc3ccc([N+](=O)[O-])cc3)C(O)(C(F)(F)F)C2)c1 (stereo not drawn),0
CCNC(=O)[C@@H]1C[C@@H](N)CN1C(=O)CCN1CCCCO1,0
Cc1nc2ccccc2c2c1C(=O)N(C(C)Cc1ccccc1)C2=O (stereo not drawn),34%
SMILES,ST2 inh
CCOc1ccc(NC2=NC3CS(=O)(=O)CC3S2)cc1 (stereo not drawn),0
O=C(Nc1sc2c(c1C(=O)NCC1CCCO1)CCCC2)c1ccccc1Br (stereo not drawn),0
CC(C)n1c(-c2ccccc2)csc1=Nc1ccccc1,70.0%
C=CCN(Cc1ccccn1)C1CCN(C(C)=O)CC1,0
CCN(CC)C(=O)[C@@H](C)[C@@H]1CC[C@@]2(C)CC[C@H](NC(=O)c3cnccn3)[C@@H](C)[C@@H]2[C@H]1O,0
O=C(C1CC1)N1c2ccccc2Sc2ccc(C(F)(F)F)cc21,0
O=C(CN1C(=O)C(=O)c2ccccc21)Nc1ccc(Br)cc1,0
FC(F)(F)c1ccc2nnc(-c3ccc(Cl)cc3Cl)n2c1,0
O=c1oc2ccccc2cc1-c1csc(Nc2ncccn2)n1,34%
COc1cc(CNC2(O)CCOC(C)(C)C2)ccc1O (stereo not drawn),0
CCN(CC)CCNC(=O)c1cnc(N2CCN(c3ccccn3)CC2)c2ccccc12,0
C#CCOc1nc2c(c(=O)n(C)c(=O)n2C)n1Cc1ccccc1Cl,0
Cc1ccc(C)c(-c2csc(Nc3ccc(F)cc3)n2)c1,0
Cn1c(OCc2cccnc2)nc2c1c(=O)n(Cc1ccc(Cl)cc1)c(=O)n2C,0
Cc1cccc(OCCCN2CCCC2)c1,0
Cc1ccccc1Cn1c(NCCCO)nc2c1c(=O)n(C)c(=O)n2C,0
COC(=O)c1cc2nc(-c3ccc(Cl)cc3)cc(C(F)(F)F)n2n1,0
O=C(NCc1ccco1)c1cc2cc3ccc(Cl)cc3nc2o1,34%
Cc1ccc2c(c1)c1c(n2C)C(C(N)=O)CCC1 (stereo not drawn),32%
OC1(c2cccc(C(F)(F)F)c2)CCN(Cc2nc(COc3ccccc3)no2)CC1,0
CC12CCC(c3nc4ccccc4nc31)C2(C)C (stereo not drawn),0
O=C1CC(c2ccccc2)Sc2ccccc2N1Cc1ccccc1 (stereo not drawn),0
N#C/C(=C\Nc1ccccc1F)c1nc(-c2cc3cc([N+](=O)[O-])ccc3oc2=O)cs1,0
